Compound activity as filed in PubChem BioAssay.
HCMV antiviral: inhibitors of human cytomegalovirus; HFF cells, HCMV-luciferase reporter, 72 h; active compounds read low; activity change, negative = inhibition, % at 57.5 µM; 4.5% of 410,000 active; AID 1259415; in the data active = activity change below about -60%; inconclusive = no clear call, values can overlap the other calls; inactive = above about -39%; note: % is set by controls: 0 for no effect and ±100 for the full control effect
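Screen run at 2 compound doses on HFFs infected with reporter HCMV, MOI 1 PFU/cell. Luciferase activity from cell lysates at 72 h post infection gave inhibition relative to buffer-only and Salinomycin wells.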
HCV inh: blocks hepatitis C virus; Huh7.5.1 HCVcc-Cre infection, luciferase reporter, 44 h; Potency, µM (highest dose often 41.8 µM), without a hit: at the highest dose activity change, negative = inhibition, usual class: inhibitors; 3.4% of 340,000 active; AID 651820; note: potency is the fitted concentration of half-maximal effect; % is set by controls: 0 for no effect and ±100 for the full control effect
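Reporter virus HCVcc-Cre (~0.5 moi) infects cells exposed to compound; seeding density 1,000 cells/well with 4 h settling beforehand. Luminescence, 15 sec read, taken 44 h post-infection following a 15 min RT substrate incubation.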
Pf growth 96h: inhibits malaria parasite growth, 96 h; AID 504834; P. falciparum luciferase reporter growth, 96 h; Potency, µM (highest dose often 28.7 µM), for the others: at the highest dose activity change, negative = inhibition, hits mostly inhibitors; 6.9% of 320,000 active; note: potency is the fitted concentration of half-maximal effect; % is set by controls: 0 for no effect and ±100 for the full control effect
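Cell-based qHTS: luciferase-tagged P. falciparum in erythrocytes (2% hematocrit, 0.05% parasitemia final) incubated with compounds for 96 hours, 37 C, 5% CO2; luciferase detection reagent then added and luminescence measured.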
Shiga inhibitor: Shiga toxin inhibition; 9.2% of 290,000 active; inhibition, % at 38.7 µM; Vero cells, Shiga toxin protein synthesis inhibition reporter; in the data active = inhibition mostly above about 28%, no sharp cut-off; inactive = mostly below about 43%; note: 0% is about no effect
CHX counter: counter-screen hit for Shiga toxin inhibitors, cycloheximide; cell reporter, cycloheximide protein synthesis inhibition counterscreen; max response, %; 12% of 300,000 active; AID 2314; in the data active = max response mostly above about 13%, no sharp cut-off; inactive = mostly below about 14%; note: read at 38.3 µM for the half of the compounds with a filed dose; 0% is about no effect
Pf growth 48h: P. falciparum growth inhibition at 48 hours (one generation). P. falciparum luciferase growth in erythrocytes, 48 h. Potency, µM (top dose mostly 28.7 µM), for the others: at the highest dose activity change, negative = inhibition, usual class: inhibitors. 5.9% of 310,000 active. AID 504832; note: potency is the fitted concentration of half-maximal effect; % is set by controls: 0 for no effect and ±100 for the full control effect
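Read-out is firefly luciferase luminescence from an integrated reporter in P. falciparum, so falling signal marks reduced parasite growth. Infected erythrocytes were at 2% hematocrit and 0.1% parasitemia (final) in Albumax-supplemented RPMI 1640.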
An asterisk follows results filed as active; ? = inconclusive; nt = not tested or not shown; + = active, no number; [ ] = remark or other dose. Compounds with a hit are over-represented: about 21% of the library has one in this group of screens. Unless noted, calls come from the whole dose curve; as a rule, active = well fitted inhibition curve with a large enough effect; inconclusive = small, poorly fitted or top-dose-only effect, or another doubt; inactive = no such curve, though single readings can be large or run the other way.

SMILES	HCMV antiviral	HCV inh	Pf growth 96h	Shiga inhibitor	CHX counter	Pf growth 48h
Cc1ccccc1Cn1c(=O)n(Cc2ccco2)c(=O)c2oc3ccccc3c21	6	nt	nt	nt	nt	nt
CCC(C)NC(=O)CN(c1ccc(OC)cc1)S(=O)(=O)c1ccc(NC(C)=O)cc1 (stereo unspecified)	15	8%	6.6µM*	7	-5	?
COC(=O)c1ccc(C(=O)OC)c(NC2=NS(=O)(=O)c3ccccc32)c1	38	4%	nt	-7	-2	12%
Cc1ccccc1Cn1nc(C)c(NC(=O)c2noc3c2CCc2ccccc2-3)c1C	-24	?	1.2µM*	-12	-1	?
Cn1c(=O)c2c(ncn2CC(=O)Nc2nc3ccc(F)cc3s2)n(C)c1=O	44	-23%	nt	31	13*	20%
Cc1ccc(N2CC(NC(=O)/C=C\c3ccc4c(c3)OCO4)CC2=O)cc1 (stereo unspecified)	142	nt	nt	nt	nt	nt
CC(=O)Nc1cccc(NC(=O)CSc2ncc(-c3ccc(Cl)cc3)n2Cc2ccco2)c1	-35	10µM*	?	-6	2	?
CN1CCN(C(=O)Cn2c(-c3cccs3)cc3ccccc32)CC1	-15	nt	nt	nt	nt	nt
CCCN1CCc2c(sc(NC(=O)c3ccc(S(=O)(=O)N4CCCC4)cc3)c2C(N)=O)C1	9	-6%	?	-8	-2	9.3µM*
Cc1ccc(-n2c(SCC(=O)Nc3cccc(S(=O)(=O)NC4=NCCCCC4)c3)nc3ccccc3c2=O)cc1	-66*	?	3.7µM*	-13	-2	?
Cc1ccc(NC2=Nc3ccccc3CS2)cc1	-3	-12%	-46%	30	38*	94%
CCN(CC)CCCN(Cc1cc2cc(OC)ccc2[nH]c1=O)C(=O)Nc1ccccc1	nt	?	?	-3	-5	9.3µM*
O=S(=O)(c1ccc(F)cc1)N(CCO)CC(O)Cn1c2ccccc2c2ccccc21 (stereo unspecified)	42	-10%	?	-4	-2	15µM*
C[C@H]1CCC(=O)N([C@H](COc2ccccc2)Cc2ccccc2)CC1	?	-9%	?	-1	-2	?
Cc1ccc(NC(=O)N2CC(C)OC(C)C2)cc1[N+](=O)[O-] (stereo unspecified)	0	nt	nt	nt	nt	nt
COc1ccc(NC(=O)[C@H](C)NC(=O)C2CCN(S(=O)(=O)c3ccc(C)cc3)CC2)cc1OC	?	-5%	22%	-2	-4	4%
CC(Sc1ccccc1)C(=O)N1CCN(S(=O)(=O)c2ccccc2C(F)(F)F)CC1 (stereo unspecified)	nt	2%	-7%	0	-1	-4%
c1ccc(Cn2nnc3c(N4CCN(Cc5ccc6c(c5)OCO6)CC4)ncnc32)cc1	-22	7.1µM*	37%	-5	-3	-14%
CCCCNC(=S)Nc1ccc2nc(N3CCN(CC)CC3)cc(C)c2c1	-17	13µM*	?	-8	-4	-3%[0.00184 µM]
COc1cc(/C=C/c2nc3ccccc3c(=O)[nH]2)cc(OC)c1OC	23	?	13%	48	28*	33%
COc1cc(NC(=O)c2ccco2)c(OC)cc1NC(=O)Nc1ccccc1Cl	?	?	?	-12	4	?
COc1ccc(CNC(=O)C2CCN(S(=O)(=O)c3ccc4c(c3)CC(C)N4C(C)=O)CC2)cc1 (stereo unspecified)	-26	?	12µM*	14	3	?
COc1cc2c(cc1OC)C(COc1ccccc1OC)N(C(=O)C(C)C)CC2 (stereo unspecified)	13	9%	10µM*	-11	-2	?
Cc1ccc(NC(=O)CSc2nc3c(cc2C#N)C(=O)CCC3)cc1S(=O)(=O)N(C)C	-69*	?	?	-4	10	?
CCc1ccccc1NC(=O)CSc1ncc2c(n1)-c1ccccc1N(C)S2(=O)=O	7	nt	nt	nt	nt	nt
CCN(CC)CCNc1ccnc2cc(Cl)ccc12	0	5.6µM*	1%	-6	3	0.074µM*
CN(C)S(=O)(=O)c1cc(NC(=O)CNCc2ccccc2)ccc1Cl	75	?	?	67*	41*	-11%
Cc1cc(C(=O)Nc2ccc(N3CCCCC3)cc2)no1	17	-11%	?	39	16*	75%
CCOC(=O)c1c2n(c3ccc(O)cc13)CCCCC2	10	?	277%	-7	-4	3%
O=C(COC(=O)c1ccccc1Br)Nc1ccc2[nH]c(=O)[nH]c2c1	-31	14%	23%	nt	nt	9%
